Screening data (PubChem BioAssay)
An excerpt weighted towards active compounds, which were near 0.5% of everything screened.
Cdc25B block – inhibitors of Cdc25B phosphatase catalytic domain, primary screen, biochemical, OMFP fluorescence | M-phase inducer phosphatase 2 (Homo sapiens), P30305 | recombinant Cdc25B, OMFP fluorescence Ex485/Em525 | inhibition, %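 (compounds tested at 10 µM final in the well)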 | 65,000 compounds, 0.1% hits; in the data active = inhibition above about 50%
CatL inh – inhibitors of human cathepsin L, biochemical | Procathepsin L (Homo sapiens), P07711 | purified cathepsin L, fluorogenic substrate, fluorescence | inhibition, %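 (tested at 10 µM)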 | 58,000 compounds, 0.17% hits | AID 460, 2006; in the data active = inhibition above about 45%;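 note: 0% = enzyme with no compound and 100% = no enzyme blank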
Target sequence (P07711 114-288 limits assumed): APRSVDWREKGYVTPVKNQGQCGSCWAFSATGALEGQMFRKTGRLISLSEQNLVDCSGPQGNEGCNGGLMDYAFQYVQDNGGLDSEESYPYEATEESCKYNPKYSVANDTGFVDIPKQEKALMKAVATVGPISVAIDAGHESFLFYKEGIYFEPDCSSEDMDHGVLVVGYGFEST
Target sequence (P07711 292-333 limits assumed): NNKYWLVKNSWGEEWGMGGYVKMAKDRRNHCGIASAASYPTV
DUSP1 inh – MKP-1 phosphatase inhibitors, primary screen, biochemical, in vitro | inhibition, %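 (compounds tested at a single concentration somewhere between 10 and 100 µM)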 | recombinant MKP-1, OMFP hydrolysis fluorescence | Dual specificity protein phosphatase 1 (Homo sapiens), P28562 | 65,000 compounds, 0.15% hits;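 active = inhibition above about 50%, limit read from the data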;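 note: 0% = DMSO max control wells and 100% = wells with enzyme stopped by NaOH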
CatS inh – inhibitors of human cathepsin S, biochemical, compound mixtures; P25774; recombinant cathepsin S, AMC dipeptide fluorescence, pooled mixtures; inhibition, %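 (tested at 5 µM per compound within 10-compound mixtures)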; 62,000 compounds, 0.06% hits; AID 501, 2006; in the data active = inhibition above about 32%, passing the limit was not always enough;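 note: 0% = enzyme without compound and 100% = blank without enzyme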
CatB block – human cathepsin B inhibitors, primary screen, biochemical, fluorogenic substrate. purified cathepsin B, fluorescence. AID 453, 2006. inhibition, %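 (tested at 10 µM)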. 63,000 compounds, 0.1% hits; in the data active = inhibition above about 21%;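 note: 0% = enzyme with no compound and 100% = no enzyme blank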
CatB mix inh – cathepsin B inhibitors from pooled compounds, primary screen, biochemical, compound mixtures, AMC fluorescence. Purified cathepsin B, AMC dipeptide fluorescence. inhibition, %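 (ten-compound pools at 5 µM per compound and 50 µM total)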. 62,000 compounds, 0.06% hits. P07858; in the data active = inhibition above about 22%, passing the limit was not always enough;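 note: 0% = enzyme without compound and 100% = no enzyme blank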
The depositor's hits bear a star.

How did O=C(NC1=NCCS1)c1ccc(OCC2CCCO2)cc1 (stereo not drawn) do in these assays?
Cdc25B block: 55*; DUSP1 inh: 1; CatS inh: -5; CatB block: 1; CatB mix inh: -5

Results for COC(=O)c1[nH]c2ccc(Cl)cc2c1NC(=O)C1CC1 ?
Cdc25B block: 84*; CatL inh: -2; DUSP1 inh: -8; CatB block: 6

How did Nc1cc(OC(=O)c2ccco2)nn1S(=O)(=O)c1ccc(F)cc1 do in these assays?
Cdc25B block: -9; CatL inh: 8; DUSP1 inh: 20; CatS inh: -3; CatB block: 61*; CatB mix inh: 60*

How did Cc1c(NC(=O)C(C)Sc2nc3ccccc3c(=O)n2CCO)c(=O)n(-c2ccccc2)n1C (stereo not drawn) do in these assays?
Cdc25B block: 0; CatL inh: -2; DUSP1 inh: -13; CatS inh: -1; CatB block: -5; CatB mix inh: 5

What do the screens show for `CCOC(=O)C1CCN(CC(=O)Nc2c(C(=O)OC)[nH]c3ccc(Cl)cc23)CC1`?
Cdc25B block: 1; CatL inh: -11; DUSP1 inh: 0; CatS inh: -19; CatB block: 0; CatB mix inh: -9

Results for O=C(NC1=NCCS1)c1ccncc1 ?
Cdc25B block: 27; CatL inh: -2; DUSP1 inh: 17; CatS inh: -3; CatB block: 2; CatB mix inh: 4

What do the screens show for `CCCCn1c(SCc2c(C)noc2C)nc2cc(S(N)(=O)=O)ccc21`?
Cdc25B block: -2; CatL inh: 5; DUSP1 inh: -1; CatS inh: 7; CatB block: 2; CatB mix inh: 7

How did CC1=C(C)CS(=O)N(S(=O)(=O)c2ccc(Cl)cc2)C1 (stereo not drawn) do in these assays?
Cdc25B block: -5; DUSP1 inh: 2; CatS inh: 6; CatB block: 24*; CatB mix inh: 32*

How did COc1ccc(-c2cn3c(C)c(C(=O)Nc4cccc(C)n4)sc3n2)cc1 do in these assays?
Cdc25B block: -13; CatL inh: 10; DUSP1 inh: 51*; CatS inh: 17; CatB block: 3; CatB mix inh: 5

Results for Cc1ccc(S(=O)(=O)n2nc(OC(=O)c3cccs3)cc2N)cc1 ?
Cdc25B block: 3; CatL inh: -7; DUSP1 inh: 2; CatS inh: 4; CatB block: 64*; CatB mix inh: 47*

How did COc1ccc(C(C#N)C2(C)OCCO2)cc1OC (stereo not drawn) do in these assays?
Cdc25B block: -4; DUSP1 inh: 4; CatS inh: 8; CatB mix inh: 0

How did CCN(C(=O)COc1cc(=O)n(CC)c2ccccc12)c1cccc(Cl)c1 do in these assays?
Cdc25B block: -11; CatL inh: 3; DUSP1 inh: 9; CatS inh: 6; CatB block: 25*; CatB mix inh: 4

What do the screens show for `CCN(C(=O)COc1cc(=O)n(CC)c2ccccc12)c1cc(Cl)ccc1OC`?
Cdc25B block: -15; DUSP1 inh: 11; CatS inh: -2; CatB block: 3; CatB mix inh: 1

What do the screens show for `COc1ccccc1C(=O)Oc1cc(N)n(S(=O)(=O)c2ccc(C)cc2)n1`?
Cdc25B block: 6; CatL inh: -4; DUSP1 inh: 6; CatS inh: -5; CatB block: 12; CatB mix inh: 18

How did COc1ccc(-c2[nH]c(-c3cccc(OC)c3)nc2SCC(=O)NCc2ccco2)cc1 do in these assays?
Cdc25B block: -14; CatL inh: -11; DUSP1 inh: -3; CatS inh: 1; CatB block: 1; CatB mix inh: 8

How did Cc1cccc(NC(=O)CNc2cc(C)ccc2C)c1 do in these assays?
Cdc25B block: -13; CatL inh: 8; DUSP1 inh: 5; CatS inh: 10; CatB block: 7; CatB mix inh: 6

What do the screens show for `CCc1cc2c(C)cc(=O)oc2cc1OC(=O)C1CCCN1C(=O)OC(C)(C)C` (stereo not drawn)?
Cdc25B block: -4; CatL inh: -10; DUSP1 inh: 22; CatS inh: -2; CatB block: -1; CatB mix inh: 1

What do the screens show for `Cc1ccc(S(=O)(=O)n2nc(OC(=O)c3ccco3)cc2N)cc1`?
Cdc25B block: 3; CatL inh: 12; DUSP1 inh: 3; CatS inh: 19; CatB block: 76*; CatB mix inh: 59*
